# Assay outcomes (PubChem BioAssay)
# Sampled rows, rich in hits. Any-hit rate of the full collection: about 1.1%.
# PriA SSB inh: inhibitors of Klebsiella pneumoniae PriA binding to SSB C-terminal tail; 0.6% of 430,000 active; AlphaScreen SSBct-PriA binding, biotinylated peptide; inhibition, % at 33 µM; in the data active = inhibition mostly above about 37%, no sharp cut-off; inactive = mostly below about 20%;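 also: plate controls were negative control peptide for no effect and reference peptide for full effect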
# RN4220 kill: kills Staphylococcus aureus RN4220 | 0.33% of 330,000 active | inhibition, % (test concentration not listed) | S. aureus RN4220 growth, OD600, 16 h | AID 1259311; in the data active = inhibition above about 85%;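 also: plate controls were untreated cells for no effect and reference antibiotic for full effect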
# Sa ugtP lethal: compounds lethal to S. aureus RN4220 ugtP deletion mutant; OD600 growth, 16 h; growth inhibition, % (no concentration beside the values); 0.54% of 330,000 active; AID 1259309; in the data active = growth inhibition above about 68%;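 also: plate controls were untreated wells for no effect and antibiotic for full effect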
# Mtb hypoxia inh: reduces hypoxia-regulated biosensor signal in M. tuberculosis. M. tuberculosis hypoxia-regulated fluorescent reporter, fluorescence. fluorescence inhibition, % (no concentration beside the values). 0.1% of 300,000 active. AID 1159583; in the data active = fluorescence inhibition mostly above about 23%, no sharp cut-off; inactive = mostly below about 17%
# Active calls of the source: *; . = not tested or not shown; ! = repeats disagree.
SMILES,PriA SSB inh,RN4220 kill,Sa ugtP lethal,Mtb hypoxia inh
Cc1cc(N(C)C)nc(CNC(=O)c2sc(-c3ccccc3)nc2C)n1,-25.0,.,.,.
Cc1cccc2sc(N(CCCn3ccnc3)C(=O)c3ccco3)nc12,45.0*,.,.,.
CCOc1ccc(NC(=O)c2ccc(NC(=O)c3cn4c5c(c(N6CCN(C)CC6)c(F)cc5c3=O)OCC4C)cc2)cc1 (configuration not stated),-3.4,97.5*,98.2*,.
Cn1cc(-c2cccc(Cl)c2)cc(C#N)c1=O,-6.9,6.4,7.7,6.0
COc1cc(Cl)c(C)cc1NC(=O)CSc1ccc(C)cc1,-96.7,5.3,9.6,-1.8
Cc1cc(NC(=O)c2ccccc2C(F)(F)F)n(-c2nc3c(cnn3-c3ccccc3)c(=O)[nH]2)n1,24.0,.,.,.
Cc1cccc(Oc2cc([N+](=O)[O-])cc3c2C(=O)Nc2ccccc2O3)c1,-9.7,98.2*,97.3*,0.7
CNc1nc(Nc2ccccc2)nc(OCC(F)(F)F)n1,-5.6,2.7,-5.0,-0.4
Nc1ccc2nc(CCCCCCCCc3nc4ccc(N)cc4[nH]3)[nH]c2c1,48.7*,4.0,6.7,3.8
C=CCNC(=O)C(=O)Nc1cc([N+](=O)[O-])ccc1C,-10.0,.,.,.
O=C(NC(=S)N(Cc1ccccc1)Cc1ccccc1)c1ccccc1F,-1.4,95.0*,94.4*,-9.1
c1ccc(-c2n[nH]c(-c3ccccn3)n2)nc1,92.9*,2.4,5.9,19.0
O=C(c1cccs1)N(CCCn1ccnc1)c1nc2c(Cl)cccc2s1,77.0*,.,.,.
O=C(CSc1nc2c(sc(=S)n2-c2ccccc2)c(=O)[nH]1)Nc1ccccc1C(F)(F)F,-1.0,.,.,.
O=C(Nc1nc(-c2ccccn2)cs1)c1ccc([N+](=O)[O-])cc1,102.0*,.,.,.
O=C(Nc1nnc(-c2ccccc2)s1)c1ccccc1O,-10.2,90.7*,93.5*,6.6
O=C(CCn1cnc(-c2ccccc2)c1-c1ccccc1)N/N=C\c1ccco1,48.0*,.,.,.
O=C1NC(=S)SC1=Cc1ccccc1Br,-3.7,100.0*,100.1*,20.9
Cc1ccnc2nc(C(=O)Nc3nc(-c4ccccc4Cl)cs3)nn12,37.6,.,.,.
O=C(Nc1cccc(-c2nn[nH]n2)c1)c1ccc(Cl)s1,1.1,2.3,-2.9,6.3
CCCCC1NC(=S)N(C2CCCCC2)C1=O (configuration not stated),-14.9,5.0,89.0*,2.3
COc1ccc(S(=O)(=O)N=C2C=C(Nc3ccc(O)cc3)C(=O)c3ccccc32)cc1,40.4*,.,.,.
CCOC(=O)c1c(C)oc2c1c(C(c1ccccc1)N1CCOCC1)c(O)c1ccccc12 (configuration not stated),10.1,13.8,89.2*,8.4
Cc1cc(S(=O)(=O)N2CCOC23CCNCC3)ccc1F,4.0,.,.,.
N#Cc1ccccc1NC(=O)CSc1nccn1-c1ccc(C(=O)NCc2ccccc2F)cc1,35.0*,.,.,.
SMILES,PriA SSB inh,RN4220 kill,Sa ugtP lethal,Mtb hypoxia inh
CC1CCC(C(C)C)C(OC(=O)COC(=O)c2ccc(N)cc2)C1 (configuration not stated),-6.4,4.9,82.5,1.9
O=C(O)c1ccccc1NS(=O)(=O)c1ccc(NN=Cc2ccc(F)cc2)c([N+](=O)[O-])c1,-4.0,-4.2,82.1,3.9
Cc1nnc(SCC2=C(C(=O)O)N3C(=O)[C@@H](NC(=O)Cn4cnnn4)[C@H]3SC2)s1,-2.5,97.4*,100.4*,.
CCN(CC)C(=O)c1cccc2nc3ccccc3nc12,-1.4,2.7,3.1,0.3
O=C(COC(=O)c1ccc(S(=O)(=O)NCc2ccco2)cc1)c1cccc([N+](=O)[O-])c1,4.0,.,.,.
CC(=O)c1ccc(S(=O)(=O)NCCn2ccnc2-c2ccccn2)cc1,2.0,.,.,.
COc1ccc(OC)c(-c2cc(C(=O)NCC[C@H](O)c3cccn3C)n(C)n2)c1,19.0,.,.,.
CN1CCCC1=CC=C1C(=O)N(C)C(=S)N1C,.,2.4,-2.3,5.1
CC(C)c1ccc(NC(=O)C(=O)NCC2CCN(Cc3ccccc3)CC2)cc1,-14.0,.,.,.
FC(F)(F)Oc1ccc(C2NCc3ccccc3-n3cccc32)cc1 (configuration not stated),7.4,18.4,93.6*,-10.6
CCOC(=O)N1CCC(NC(=O)c2ccc(CS(=O)(=O)c3c(Cl)cccc3Cl)o2)CC1,-17.4,2.9,-9.6,.
Cc1cc2cc(CNC(=S)Nc3ccc(OC(F)(F)F)cc3)ccc2n1C,62.2*,-3.7,-0.6,5.8
O=C(Cc1noc2ccccc12)N1CCC(S(=O)(=O)c2ccccc2)CC1,-7.0,.,.,.
Cc1ccc(-c2cc(C(=O)N3CCC(NC(=O)c4cccc(N(C)C)c4)CC3)[nH]n2)c(C)c1,48.0*,.,.,.
O=c1oc2cc(Cl)ccc2n1CSc1nc2ccccc2s1,-29.6,85.4*,86.1,.
CCC(Sc1ccc2nnc(-c3ccccn3)n2n1)C(=O)O (configuration not stated),103.0*,.,.,.
Cc1ccc2sc(N(CCCn3ccnc3)C(=O)c3ccco3)nc2c1C,87.8*,.,.,.
O=[N+]([O-])c1ccc(N=Nc2c(Cl)cc(O)cc2Cl)cc1,38.0,100.2*,98.6*,-5.1
CN1CCC/C1=C/C=C1\SC(=S)NC1=O,-1.1,1.7,10.3,41.2*
CS(=O)(=O)N1CC(C(=O)N2CCN(C(=O)c3ccco3)CC2)C1,80.0*,.,.,.
C(=Nc1ccc(N2CCOCC2)cc1)c1c[nH]c2ccccc12,17.2,2.8,-0.2,16.0
N#Cc1nc(COc2ccc(Cl)cc2Cl)oc1N1CCOCC1,56.0*,6.3,-3.2,-0.8
CCn1cc(C(=O)O)c(=O)c2cc(F)c(N3CCN(C(=S)NC(=O)c4ccccc4Cl)CC3)cc21,6.4,99.6*,99.6*,8.4
C=CCN1C(=O)/C(=C\C=C2/SCCN2C)SC1=S,13.0,.,.,.
CC(C)(C)c1ccc(OCc2ccc(C(=O)NN=Cc3ccc(O)c(O)c3)cc2)cc1,-5.8,46.6,93.7*,9.6
SMILES,PriA SSB inh,RN4220 kill,Sa ugtP lethal,Mtb hypoxia inh
CCN(CC)c1ccc(/C=C(\C#N)c2nc3ccccc3s2)cc1,-21.0,.,.,.
CCN1CCCc2cc(CCNC(=O)C(=O)NCCc3ccccc3)ccc21,32.0,.,.,.
CC(=NNC(=O)C(C)Oc1ccc([N+](=O)[O-])cc1)c1ccccn1 (configuration not stated),47.8*,2.9,-14.3,1.3
N#Cc1c(N)nc2c(c1-c1ccccc1)CCCC2,5.6,3.0,10.6,4.7
O=C(CN1C(=O)c2ccccc2C1=O)Nc1nc2c(s1)CSc1ccccc1-2,-15.0,.,.,.
COc1cc(C(=O)Sc2ccc(Cl)cc2)cc(OC)c1OC,-9.4,0.9,92.9*,.
C#CC[N+](C)(C)CCCCCCCC,-3.9,6.6,14.6,3.5
CC[C@@H](C)[C@@H]1CN([C@@H](CN2CCC[C@H]2CN2C(N)=NC[C@H]2C(C)C)C(C)C)C(=N)N1CCCC1CCCC1,-5.7,94.0*,99.7*,.
